# ChEMBL document CHEMBL5724796, “Tm Shift (DSF) assay results for EUbOPEN Chemogenomics Library” (2024)
# Residues, ends and D or L forms follow the SMILES beside them. *: point of attachment. Cbz = O=C(OCc1ccccc1)*; CH2F = FC*
# Tests used:
# Conditions in all cases: Compound concentration 20.0 uM
# [1] = target: Tyrosine-protein kinase ABL1 (Homo sapiens) (UniProt P00519)
# [2] = target: Bromodomain-containing protein 4 (Homo sapiens) (UniProt O60885)
# [3] = target: Cyclin-dependent kinase 2 (Homo sapiens) (UniProt P24941)
# [4] = target: Casein kinase I isoform delta (Homo sapiens) (UniProt P48730)
# [5] = target: Glycogen synthase kinase-3 beta (Homo sapiens) (UniProt P49841)
# [6] = target: Mitogen-activated protein kinase 1 (Homo sapiens) (UniProt P28482)
# [7] = target: T1, Aurora kinase A (Homo sapiens) (UniProt O14965)
# T1 sequence (whole entry): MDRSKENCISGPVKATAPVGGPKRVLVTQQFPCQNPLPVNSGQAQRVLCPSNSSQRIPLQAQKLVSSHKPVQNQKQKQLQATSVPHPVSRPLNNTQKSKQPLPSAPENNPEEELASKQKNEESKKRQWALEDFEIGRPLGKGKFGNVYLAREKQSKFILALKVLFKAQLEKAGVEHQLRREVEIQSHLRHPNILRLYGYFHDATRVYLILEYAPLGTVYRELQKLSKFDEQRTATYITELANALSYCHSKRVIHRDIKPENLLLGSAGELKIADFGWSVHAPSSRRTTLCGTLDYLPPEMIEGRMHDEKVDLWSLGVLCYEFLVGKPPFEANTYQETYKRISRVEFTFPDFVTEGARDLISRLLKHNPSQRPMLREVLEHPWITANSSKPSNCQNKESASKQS
# [8] = target: T2, Transcription intermediary factor 1-alpha (Homo sapiens) (UniProt O15164)
# T2 sequence (whole entry): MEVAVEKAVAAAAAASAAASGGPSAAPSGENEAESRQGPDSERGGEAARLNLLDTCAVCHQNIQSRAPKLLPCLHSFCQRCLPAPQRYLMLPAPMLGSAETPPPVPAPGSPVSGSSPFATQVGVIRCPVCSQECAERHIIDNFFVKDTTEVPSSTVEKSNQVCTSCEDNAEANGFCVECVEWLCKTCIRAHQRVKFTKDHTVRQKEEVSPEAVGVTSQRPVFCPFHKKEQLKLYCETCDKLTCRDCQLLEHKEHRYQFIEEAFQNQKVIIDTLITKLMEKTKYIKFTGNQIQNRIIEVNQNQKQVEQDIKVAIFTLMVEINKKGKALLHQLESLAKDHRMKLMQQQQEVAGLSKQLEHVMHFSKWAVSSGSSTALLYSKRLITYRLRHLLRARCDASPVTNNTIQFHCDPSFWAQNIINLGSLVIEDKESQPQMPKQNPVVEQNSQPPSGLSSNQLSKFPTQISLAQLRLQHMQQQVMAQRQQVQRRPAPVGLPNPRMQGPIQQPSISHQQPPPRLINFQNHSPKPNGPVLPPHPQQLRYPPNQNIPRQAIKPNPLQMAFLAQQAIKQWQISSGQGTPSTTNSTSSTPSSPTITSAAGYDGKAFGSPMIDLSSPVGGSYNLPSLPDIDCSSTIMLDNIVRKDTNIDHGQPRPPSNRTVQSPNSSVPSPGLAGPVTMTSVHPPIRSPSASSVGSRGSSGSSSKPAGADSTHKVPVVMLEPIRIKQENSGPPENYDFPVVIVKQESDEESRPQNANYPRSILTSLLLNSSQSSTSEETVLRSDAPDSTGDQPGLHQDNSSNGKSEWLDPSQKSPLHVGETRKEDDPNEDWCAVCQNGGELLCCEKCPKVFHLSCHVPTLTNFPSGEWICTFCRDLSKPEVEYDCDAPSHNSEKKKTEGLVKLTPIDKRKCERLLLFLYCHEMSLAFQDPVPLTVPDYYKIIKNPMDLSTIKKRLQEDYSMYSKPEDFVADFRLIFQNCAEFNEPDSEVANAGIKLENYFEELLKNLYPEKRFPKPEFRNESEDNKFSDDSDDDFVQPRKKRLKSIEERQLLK
# Sequence of Mitogen-activated protein kinase 1 (Homo sapiens) (P28482 whole entry): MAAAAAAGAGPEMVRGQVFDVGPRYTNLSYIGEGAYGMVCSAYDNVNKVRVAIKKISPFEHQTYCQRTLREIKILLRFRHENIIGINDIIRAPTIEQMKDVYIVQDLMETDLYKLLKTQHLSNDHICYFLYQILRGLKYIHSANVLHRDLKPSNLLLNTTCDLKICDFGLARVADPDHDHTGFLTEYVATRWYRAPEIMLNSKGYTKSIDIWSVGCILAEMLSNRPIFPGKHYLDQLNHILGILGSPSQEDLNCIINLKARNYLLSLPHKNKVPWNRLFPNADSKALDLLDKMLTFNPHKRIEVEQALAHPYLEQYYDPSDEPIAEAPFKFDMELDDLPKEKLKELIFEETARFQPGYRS
# Sequence of Tyrosine-protein kinase ABL1 (Homo sapiens) (P00519 whole entry): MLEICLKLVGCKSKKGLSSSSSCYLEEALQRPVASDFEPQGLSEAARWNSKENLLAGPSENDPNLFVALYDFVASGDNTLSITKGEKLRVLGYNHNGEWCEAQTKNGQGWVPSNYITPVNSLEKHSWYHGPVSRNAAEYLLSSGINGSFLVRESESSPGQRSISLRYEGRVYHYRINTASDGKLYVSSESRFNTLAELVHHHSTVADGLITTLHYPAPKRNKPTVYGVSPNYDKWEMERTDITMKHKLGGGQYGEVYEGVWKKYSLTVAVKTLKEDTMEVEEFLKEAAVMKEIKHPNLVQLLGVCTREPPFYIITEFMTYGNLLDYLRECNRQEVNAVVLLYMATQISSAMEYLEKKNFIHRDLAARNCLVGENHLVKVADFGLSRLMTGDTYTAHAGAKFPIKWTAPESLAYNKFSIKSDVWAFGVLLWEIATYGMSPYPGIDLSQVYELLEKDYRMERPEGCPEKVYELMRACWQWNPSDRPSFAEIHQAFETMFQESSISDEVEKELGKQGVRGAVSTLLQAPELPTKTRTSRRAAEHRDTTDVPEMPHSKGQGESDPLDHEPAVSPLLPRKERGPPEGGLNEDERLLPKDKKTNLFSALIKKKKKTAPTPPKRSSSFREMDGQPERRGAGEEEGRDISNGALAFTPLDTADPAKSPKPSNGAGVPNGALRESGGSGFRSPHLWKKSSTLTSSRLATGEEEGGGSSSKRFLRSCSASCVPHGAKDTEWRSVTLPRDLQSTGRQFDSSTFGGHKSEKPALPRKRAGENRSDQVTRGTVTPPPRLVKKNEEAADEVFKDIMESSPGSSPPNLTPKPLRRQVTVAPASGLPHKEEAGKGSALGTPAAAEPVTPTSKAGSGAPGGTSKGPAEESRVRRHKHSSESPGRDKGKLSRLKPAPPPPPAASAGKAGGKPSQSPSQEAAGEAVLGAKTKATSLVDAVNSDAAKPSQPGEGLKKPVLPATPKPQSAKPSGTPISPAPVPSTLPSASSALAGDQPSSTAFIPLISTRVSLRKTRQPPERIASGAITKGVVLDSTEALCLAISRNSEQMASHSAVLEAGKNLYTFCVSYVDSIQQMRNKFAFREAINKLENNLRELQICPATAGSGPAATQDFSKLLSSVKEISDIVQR
# Sequence of Casein kinase I isoform delta (Homo sapiens) (P48730 whole entry, looked up, canonical isoform): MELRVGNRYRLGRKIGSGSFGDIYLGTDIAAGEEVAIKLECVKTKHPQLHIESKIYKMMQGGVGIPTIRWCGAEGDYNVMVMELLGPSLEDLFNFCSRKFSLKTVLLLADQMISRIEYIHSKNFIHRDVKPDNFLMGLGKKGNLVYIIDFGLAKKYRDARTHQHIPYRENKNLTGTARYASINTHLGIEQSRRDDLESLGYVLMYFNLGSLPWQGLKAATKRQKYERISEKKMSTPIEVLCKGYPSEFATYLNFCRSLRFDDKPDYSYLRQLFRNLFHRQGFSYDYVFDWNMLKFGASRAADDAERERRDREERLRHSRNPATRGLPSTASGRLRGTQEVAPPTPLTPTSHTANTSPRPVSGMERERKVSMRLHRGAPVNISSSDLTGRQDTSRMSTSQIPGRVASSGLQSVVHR
# Sequence of Glycogen synthase kinase-3 beta (Homo sapiens) (P49841 whole entry, looked up): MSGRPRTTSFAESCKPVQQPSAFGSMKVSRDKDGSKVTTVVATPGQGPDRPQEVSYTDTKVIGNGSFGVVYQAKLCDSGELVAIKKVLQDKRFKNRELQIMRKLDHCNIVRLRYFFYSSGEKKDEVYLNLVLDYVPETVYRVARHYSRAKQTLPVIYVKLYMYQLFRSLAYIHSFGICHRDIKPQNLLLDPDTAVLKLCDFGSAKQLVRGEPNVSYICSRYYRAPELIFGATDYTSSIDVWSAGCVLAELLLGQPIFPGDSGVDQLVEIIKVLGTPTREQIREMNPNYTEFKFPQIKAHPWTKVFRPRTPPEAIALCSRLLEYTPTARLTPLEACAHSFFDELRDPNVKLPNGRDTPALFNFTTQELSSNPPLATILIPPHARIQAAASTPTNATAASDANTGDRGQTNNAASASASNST
Compound,ΔTm [1],ΔTm [2],ΔTm [3],ΔTm [4],ΔTm [5],ΔTm [6],ΔTm [7],ΔTm [8]
O=C(O)/C(S)=C/c1ccc(I)cc1,0.07 °C,-3.45 °C,-1.16 °C,-0.16 °C,-8.42 °C,-1.42 °C,0.99 °C,-0.27 °C
CC(=O)N[C@@H](CC(=O)O)C(=O)N[C@@H](CCC(=O)O)C(=O)N[C@H](C(=O)N[C@H](C=O)CC(=O)O)C(C)C,-0.28 °C,-1.5 °C,-0.58 °C,-0.17 °C,-0.28 °C,-0.74 °C,-1.77 °C,-1.09 °C
CC(C)c1c(-c2ccccc2)[nH]c2c(C#N)cnn2c1=O,0.72 °C,-2.81 °C,0.4 °C,-0.22 °C,-0.15 °C,0.17 °C,-1.64 °C,-0.06 °C
Nc1nc2cc(CC[C@H]3C[C@@H](n4ccc5c(N)ncnc54)[C@H](O)[C@@H]3O)ccc2cc1Br,2.92 °C,-1.76 °C,-4.38 °C,4.13 °C,-8.32 °C,-17 °C,-10 °C,-0.53 °C
O=C(O)c1cccc(-c2ccc(-c3cn(C(=O)N4CCCCC4Cc4ccccc4)nn3)cc2)c1 (stereo unspecified),-0.1 °C,-2.23 °C,-0.87 °C,-4.82 °C,-4.03 °C,0.56 °C,-3.62 °C,-0.34 °C
C[C@H](NC(=O)CCc1nc2ccccc2c(=O)[nH]1)c1ccccc1,0.18 °C,0.84 °C,0.79 °C,0.42 °C,-0.21 °C,0.83 °C,-1.25 °C,0.31 °C
CC(C)NC(=O)c1ccc(OC(F)F)c(OCC2CC2)c1,0.64 °C,-3.14 °C,0.29 °C,-0.07 °C,-0.46 °C,0.24 °C,-2.33 °C,1.71 °C
Fc1ccc(CNc2ncnc3ccc(F)cc23)cc1,1.11 °C,-2.88 °C,0.04 °C,0.46 °C,0.18 °C,0.19 °C,-1.03 °C,-0.4 °C
CC(C)(F)C[C@H](N[C@@H](c1ccc(-c2ccc(S(C)(=O)=O)cc2)cc1)C(F)(F)F)C(=O)NC1(C#N)CC1,0.21 °C,-2.13 °C,-0.11 °C,-0.06 °C,0 °C,-1.51 °C,-0.27 °C,-1.8 °C
Cc1noc(C)c1-c1cc(Cl)c(Nc2ccccc2C(=O)O)c(Cl)c1,0.49 °C,2.54 °C,-0.13 °C,-0.64 °C,-0.39 °C,0.1 °C,-2.08 °C,-1.42 °C
Cc1ccc(F)c2cc(C(=O)N[C@@H]3CCC[C@H](N4CC[C@H](N(C)S(C)(=O)=O)C4)C3)[nH]c12,0.55 °C,-1.2 °C,0.24 °C,0.73 °C,-1.31 °C,-0.53 °C,0.21 °C,-1.39 °C
C[C@@H]1CCC[C@H](C)N1NC(=O)c1ccc(Cl)c(S(N)(=O)=O)c1,0.07 °C,-0.69 °C,0.04 °C,-0.23 °C,-0.93 °C,0.04 °C,-1.59 °C,0.4 °C
O=C(Nc1cc(C(F)F)ns1)Nc1cc(F)ncc1CO,0.52 °C,-1.44 °C,0.5 °C,-0.49 °C,1.08 °C,0.14 °C,-1.82 °C,0.59 °C
C[C@@H]1CN(Cc2ncccn2)C[C@H]1c1nc2c(cnn2C2CCOCC2)c(=O)[nH]1,0.63 °C,-2.54 °C,0.17 °C,-0.3 °C,0.32 °C,0.24 °C,-2.46 °C,0.61 °C
CC(=O)N[C@@H](Cc1ccc(O)cc1)C(=O)N[C@H](C(=O)N[C@@H](C)C(=O)N[C@@H](CC(=O)O)C(=O)COC(=O)c1c(C)cccc1C)C(C)C,0.26 °C,-2.81 °C,0.14 °C,0.17 °C,-0.23 °C,-0.06 °C,-0.54 °C,-0.84 °C
CC(C)(CNC(=O)c1cccc(-c2noc(C(F)(F)F)n2)c1)c1coc(-c2ccccc2)n1,0.61 °C,-3.84 °C,0.39 °C,0.45 °C,-8.42 °C,-3.6 °C,-2.8 °C,-1.82 °C
COC(=O)CC(NC(=O)C(C)NC(=O)C(NC(=O)C(CC(=O)OC)NC(=O)C(NC(=O)OCc1ccccc1)C(C)C)C(C)C)C(=O)CF (stereo unspecified) (Cbz-VD(OMe)VAD(OMe)-CH2F; configuration not given here),0.15 °C,-1.13 °C,0.27 °C,-0.22 °C,0.19 °C,0.29 °C,-1.87 °C,-0.97 °C
CN1CC(=O)N2[C@H](c3ccc4c(c3)OCO4)c3[nH]c4ccccc4c3C[C@@H]2C1=O,0.48 °C,-3.03 °C,-0.06 °C,0.06 °C,-0.13 °C,0.16 °C,-2.46 °C,-0.6 °C
O=C1/C(=N/Nc2ccc(S(=O)(=O)O)cc2)C(c2ccc([N+](=O)[O-])cc2)=NN1c1ccccc1,1.16 °C,-0.38 °C,-0.28 °C,0.56 °C,-2.61 °C,0 °C,-0.73 °C,-0.32 °C
CN(C)CCCCC(=O)Nc1ccc(NC(=S)NC(=O)c2ccc(C(C)(C)C)cc2)cc1,0.43 °C,-4.74 °C,0.19 °C,0.69 °C,1.54 °C,0.13 °C,-2.09 °C,-0.79 °C
CC1C(C#N)=C(N)OC2=C1C(=O)CC(c1cccc3ccccc13)C2 (stereo unspecified),0.3 °C,-2.09 °C,-0.28 °C,3.72 °C,4.85 °C,-2.01 °C,-0.97 °C,-1.61 °C
CNc1nccc(CN([C@H]2CC[C@H](N)CC2)S(=O)(=O)c2ccc(S(=O)(=O)N(Cc3ccc(Cl)cc3)C3CCCC3)cc2)n1,-0.6 °C,-2 °C,-0.02 °C,-0.71 °C,-0.62 °C,-3.03 °C,-2.32 °C,0.19 °C
